The test system of assay [1] is Zika virus NS2B-NS3 protease. Kind of assay: Primary screen GU AMC qHTS for Zika virus inhibitors (AID 1347154).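 Note: 0% = no-inhibitor control and -100% = no-enzyme control; nearly all actives have a fitted effect of over 70% in size.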 An outline of the steps:
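Unlinked Zika NS2B hydrophilic domain–NS3 protease complex at 25 nM in 10 mM Tris-HCl pH 8.0, 0.01% Tween 20, with an AMC peptide substrate. Fluorescence change (340/450 nm) over 15 min at room temperature, normalized to controls, fitted to 4-parameter Hill.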
On the technique in general: Quantitative high-throughput screening tests each substance at several concentrations.

For assay [2], the target named is Cytochrome P450 1A2 (Homo sapiens) (UniProt P05177). Briefly: p450-cyp1a2 (AID 410; calls by dose curve; note: potency is the fitted concentration of half-maximal effect). An outline of the steps:
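Luminescent readout of luciferin formed from Luciferin-ME by human CYP1A2; data normalized against complete inhibition by 57 uM furafylline. Enzyme 20nM, substrate 100uM at Km, 100mM KPO4 buffer, 60 min reaction at room temperature.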

Assay [3] deals with Glucocorticoid receptor (Homo sapiens) (UniProt P04150). Kind of assay: GR-GFP Redistribution (AID 450;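 active = compounds whose dose series gives a full or clear partial fitted curve of increased nuclear translocation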; note: potency is the fitted concentration of half-maximal effect). Particulars: U2OS GR-GFP nuclear translocation, laser cytometry, 2 h.
Sequence of Glucocorticoid receptor (Homo sapiens) (P04150 whole entry, looked up): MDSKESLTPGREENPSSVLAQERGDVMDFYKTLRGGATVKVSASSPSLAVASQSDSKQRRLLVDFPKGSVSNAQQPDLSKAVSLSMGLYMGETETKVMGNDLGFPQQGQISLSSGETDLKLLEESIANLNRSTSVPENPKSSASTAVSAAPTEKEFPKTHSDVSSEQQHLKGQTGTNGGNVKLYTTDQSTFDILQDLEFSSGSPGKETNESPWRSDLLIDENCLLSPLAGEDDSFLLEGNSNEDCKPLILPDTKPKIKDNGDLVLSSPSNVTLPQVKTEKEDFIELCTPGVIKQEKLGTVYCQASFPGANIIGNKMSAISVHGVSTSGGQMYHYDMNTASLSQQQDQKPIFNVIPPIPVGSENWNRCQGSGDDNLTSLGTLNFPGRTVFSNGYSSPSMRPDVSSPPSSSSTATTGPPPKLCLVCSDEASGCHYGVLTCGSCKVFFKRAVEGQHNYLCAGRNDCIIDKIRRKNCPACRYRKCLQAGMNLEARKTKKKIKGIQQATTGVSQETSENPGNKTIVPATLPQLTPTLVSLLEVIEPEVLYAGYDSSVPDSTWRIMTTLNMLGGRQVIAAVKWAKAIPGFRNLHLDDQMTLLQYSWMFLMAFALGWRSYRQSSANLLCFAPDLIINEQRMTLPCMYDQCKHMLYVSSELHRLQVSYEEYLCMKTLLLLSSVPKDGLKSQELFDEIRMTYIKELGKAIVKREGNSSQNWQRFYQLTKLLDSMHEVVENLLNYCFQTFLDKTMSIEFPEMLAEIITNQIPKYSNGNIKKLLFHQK
For assay [4] the target is unchanged. Briefly: GR-EFC Redistribution (AID 451; calls by dose curve; note: potency is the fitted concentration of half-maximal effect). Particulars: CHO-K1 GR-EFC translocation, beta-gal luminescence, 2 h. The procedure, abridged:
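CHO-K1 cells expressing nuclear EA and GR-ED fragments of b-gal; compounds titrated up to 46 uM final, 2 h at 37 C. GR nuclear translocation read as complemented b-gal luminescence after 1 h RT detection.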

Assay [5] has as its target Mitogen-activated protein kinase 10 (Mus musculus) (UniProt Q61831). Kind of assay: JNK3 AlphaScreen Assay (AID 530; active = well fitted curve in either direction with a large enough effect, not every such curve was filed as active;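 note: kinase came from lysate of stimulated human HepG2 cells; signal reports phosphorylation of biotinylated GST-cJun 1-79 at Ser73 with 10 µM ATP; series mostly up to about 57 µM; % is set by controls: 0 for no effect and ±100 for the full control effect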). An outline of the steps: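 Pre-activated (IL-1β/TNFα) JNK3 in HepG2 lysates phosphorylates biotin-GST-cJun(1-79), 10 uM ATP; anti-phospho-cJun(Ser73) AlphaScreen read at room temperature, pH 7.6 Tris buffer. Compounds pre-incubated 15 min as titrations.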

For assay [6], the target named is 3',5'-cyclic-AMP phosphodiesterase 4B (Homo sapiens) (UniProt Q07343). Briefly: qHTS Assay for Inhibitors of PDE-IV (AID 607; active = well fitted activation curve with a large enough effect in the main read-out, with a control signal flat, not every such curve was filed as active; note: % of control where 0% means no effect). An outline of the steps:
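HEK293 ACTOne cells with CNG channel (1000/well), endogenous PDE4; membrane potential dye, compounds up to 22.9 uM final. Fluorescence Ex 535/Em 590; RO 20-1724 (100 uM final) as reference.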

In assay [7] the target is Cytochrome P450 3A4 (Homo sapiens) (UniProt P08684). Kind of assay: qHTS Assay for Activators of Cytochrome P450 3A4 (AID 885). Note: nearly all actives have a fitted effect of over 65% in size. The procedure, abridged:
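Human CYP3A4 (20 nM) with Luciferin-PPXE at 25 uM (its KM) in 200 mM KPO4; 10 min compound preincubation, then NADPH regeneration and 60 min reaction at RT. Luciferin read by luminescence; normalized to 57 uM ketoconazole full inhibition.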

In assay [8] the target is Ubiquitin carboxyl-terminal hydrolase 1 (Homo sapiens) (UniProt O94782). Kind of assay: Inhibitors of USP1/UAF1: Pilot qHTS (AID 504865).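 Note: rhodamine fluorescence freed from ubiquitin-rhodamine substrate followed over time; top concentration of the series differs between compounds; % is set by controls: 0 for no effect and ±100 for the full control effect; nearly all actives have a fitted effect of over 35% in size.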 An outline of the steps: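 Enzyme-free wells gave the negative control, while test wells held 1nM USP1/UAF1 preincubated with compound for 15 min at room temperature. Ub-Rho at 150nM final started the reaction, and fluorescence at 480/540 nm was recorded kinetically.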
Sequence of Ubiquitin carboxyl-terminal hydrolase 1 (Homo sapiens) (O94782 whole entry, looked up): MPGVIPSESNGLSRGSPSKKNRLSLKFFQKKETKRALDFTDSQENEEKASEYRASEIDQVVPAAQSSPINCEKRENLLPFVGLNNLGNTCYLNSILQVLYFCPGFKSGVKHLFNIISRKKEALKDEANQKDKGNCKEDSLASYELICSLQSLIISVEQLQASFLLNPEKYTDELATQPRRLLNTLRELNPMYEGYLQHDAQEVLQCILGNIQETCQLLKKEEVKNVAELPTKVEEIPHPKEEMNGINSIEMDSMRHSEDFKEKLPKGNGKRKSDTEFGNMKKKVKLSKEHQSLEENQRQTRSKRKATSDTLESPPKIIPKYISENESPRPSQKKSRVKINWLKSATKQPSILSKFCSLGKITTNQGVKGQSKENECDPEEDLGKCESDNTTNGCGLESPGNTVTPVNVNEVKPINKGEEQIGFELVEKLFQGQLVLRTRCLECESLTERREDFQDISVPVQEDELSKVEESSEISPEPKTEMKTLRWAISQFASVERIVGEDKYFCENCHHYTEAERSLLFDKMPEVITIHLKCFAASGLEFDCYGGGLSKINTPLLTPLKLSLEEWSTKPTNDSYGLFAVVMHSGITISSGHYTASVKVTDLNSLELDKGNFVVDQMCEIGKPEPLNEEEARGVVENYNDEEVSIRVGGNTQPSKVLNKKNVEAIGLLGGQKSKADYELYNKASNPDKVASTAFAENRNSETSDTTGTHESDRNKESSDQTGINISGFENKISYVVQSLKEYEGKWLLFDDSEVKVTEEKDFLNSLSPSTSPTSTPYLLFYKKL

Assay [9] deals with DNA dC->dU-editing enzyme APOBEC-3G (Homo sapiens) (UniProt Q9HC16). Kind of assay: qHTS for inhibitors of Vif-A3G interactions: Validation (AID 588379). Note: 0% is about no effect. The procedure, abridged: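 HeLa cells stably expressing Vif and A3G-eYFP, 700 cells/well, incubated overnight at 37 deg C, then exposed to compound overnight at 37 deg C. Inhibition of Vif-mediated degradation read as increased yellow fluorescence (Ex 488/Em 500-530) by laser-scanning cytometry.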
Sequence of DNA dC->dU-editing enzyme APOBEC-3G (Homo sapiens) (Q9HC16 whole entry, looked up): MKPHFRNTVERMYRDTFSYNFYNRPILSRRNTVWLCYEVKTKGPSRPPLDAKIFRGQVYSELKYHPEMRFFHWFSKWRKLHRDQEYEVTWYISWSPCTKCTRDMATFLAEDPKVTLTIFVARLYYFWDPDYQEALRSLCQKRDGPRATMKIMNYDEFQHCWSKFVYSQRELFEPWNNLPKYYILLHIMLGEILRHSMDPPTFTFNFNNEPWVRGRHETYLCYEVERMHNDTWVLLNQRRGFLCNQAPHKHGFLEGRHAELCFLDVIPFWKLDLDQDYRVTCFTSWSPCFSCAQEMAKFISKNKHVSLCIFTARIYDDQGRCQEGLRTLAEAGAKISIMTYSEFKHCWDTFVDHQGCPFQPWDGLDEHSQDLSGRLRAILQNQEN

In assay [10] the target is Furin (Homo sapiens) (UniProt P09958). Kind of assay: Furin counterscreen qHTS for Zika virus inhibitors (AID 1347149). Note: potency is the fitted concentration of half-maximal effect; nearly all actives have a fitted effect of over 70% in size. An outline of the steps:
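Fluorogenic cleavage of BOC-RVRR-AMC (2 microM final, Km ~15 µM) was monitored (ex 340, em 450 nm) at 37C after 15 min RT preincubation of 5 nM furin with compounds in HEPES pH 7.0 buffer with CaCl2 and Triton X-100. Percent inhibition was fitted to a 4-parameter Hill curve.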
(The purpose of a counterscreen is to sort out artefacts and off-target activity.)

The subject of assay [11] is Zika virus NS2B-NS3 protease (linked construct). Kind of assay: Confirmatory screen NINDS AMC qHTS for Zika virus inhibitors (AID 1347152). Note: potency is the fitted concentration of half-maximal effect; nearly all actives have a fitted effect of over 70% in size. An outline of the steps: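 Concentration-response confirmation used the NINDS linked protease (NS2B hydrophilic domain joined to NS3 protease domain), 1 nM, with a 15-min compound preincubation. Substrate, Nle-KRR-AMC at 10 microM, was read by UV fluorescence before and after 15 min.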

In assay [12] the test system is Zika virus NS2B-NS3 protease (unlinked complex). Briefly: Confirmatory screen GU AMC qHTS for Zika virus inhibitors (AID 1347153).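 Note: percent inhibition with 0% = no inhibitor control and 100% = no enzyme control; nearly all actives have a fitted effect of over 70% in size.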 The procedure, abridged:
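Unlinked NS2B-NS3 complex (25 nM) in 10 mM Tris-HCl pH 8.0, 0.01% Tween 20 preincubated 15 min with compound, then 10 microM Bz-Nle-KRR-AMC (Km 18.3 µM). Fluorescence change over 15 min, normalized, Hill-fitted.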

Assay [13] in a line: Confirmatory screen NINDS Rhodamine qHTS for Zika virus inhibitors (AID 1347161).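 Note: purified Zika NS2B-NS3 protease with linked NS2B cofactor domain and Rhodamine110 peptide substrate; series mostly up to about 110 µM; plate controls were no-inhibitor control for no effect and no-enzyme control for full effect; nearly all actives have a fitted effect of over 60% in size.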 The procedure, abridged:
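Purified NS2B-NS3 protease with the NS2B hydrophilic domain joined by a flexible linker (25 nM) in 10 mM Tris-HCl pH 8.0, 0.01% Tween 20, preincubated 15 min at RT with compound; Rhodamine110 peptide substrate 1.5 µM; fluorescence change over 15 min; 4-parameter Hill fit.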

A short description of assay [14]: Vero cells viability qHTS for Zika virus inhibitors (AID 1347167). Note: % is set by controls: 0 for no effect and ±100 for the full control effect. An outline of the steps:
(§1)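 Cells seeded at 2.5 x 10^5 cells/mL in DMEM with 4% FBS and attached overnight at 37 degrees C, then exposed to compound for 24 to 48 hours. Viability read as ATP content by CellTiter Glo luminescence.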

Assay [15] in a line: HepG2 cells viability qHTS for Zika virus inhibitors (AID 1347168). Note: % is set by controls: 0 for no effect and ±100 for the full control effect. The procedure, abridged: as §1
Assay [16] can be described thus: Tertiary RLuc qRT-PCR qHTS assay for Zika virus inhibitors (AID 1347169). Note: top concentration of the series differs between compounds; % is set by controls: 0 for no effect and ±100 for the full control effect; nearly all actives have a fitted effect of over 55% in size. An outline of the steps:
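Inhibition of ZIKV-RLuc replication in Vero cells, read as Renilla luminescence 1-1.5 hrs after live-cell substrate addition, following 48-72 hrs infection at MOI 1-2 in presence of compound.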

Where “and” joins values, the source holds several entries; their conditions need not be identical. Identical values can stand only once. Unmarked numbers belong to inactive results. Records with an inconclusive call do not appear. Calls of active or inactive are those of the source. Unless noted, calls come from the whole dose curve; as a rule, active = well fitted curve in the direction sought with a large enough effect; inconclusive = small, poorly fitted or top-dose-only effect, or another doubt; inactive = no such curve, though single readings can be large; an effect the other way counts as inactive or inconclusive. Bounds are passed on as bounds.

Sequence of Furin (Homo sapiens) (P09958 whole entry, looked up): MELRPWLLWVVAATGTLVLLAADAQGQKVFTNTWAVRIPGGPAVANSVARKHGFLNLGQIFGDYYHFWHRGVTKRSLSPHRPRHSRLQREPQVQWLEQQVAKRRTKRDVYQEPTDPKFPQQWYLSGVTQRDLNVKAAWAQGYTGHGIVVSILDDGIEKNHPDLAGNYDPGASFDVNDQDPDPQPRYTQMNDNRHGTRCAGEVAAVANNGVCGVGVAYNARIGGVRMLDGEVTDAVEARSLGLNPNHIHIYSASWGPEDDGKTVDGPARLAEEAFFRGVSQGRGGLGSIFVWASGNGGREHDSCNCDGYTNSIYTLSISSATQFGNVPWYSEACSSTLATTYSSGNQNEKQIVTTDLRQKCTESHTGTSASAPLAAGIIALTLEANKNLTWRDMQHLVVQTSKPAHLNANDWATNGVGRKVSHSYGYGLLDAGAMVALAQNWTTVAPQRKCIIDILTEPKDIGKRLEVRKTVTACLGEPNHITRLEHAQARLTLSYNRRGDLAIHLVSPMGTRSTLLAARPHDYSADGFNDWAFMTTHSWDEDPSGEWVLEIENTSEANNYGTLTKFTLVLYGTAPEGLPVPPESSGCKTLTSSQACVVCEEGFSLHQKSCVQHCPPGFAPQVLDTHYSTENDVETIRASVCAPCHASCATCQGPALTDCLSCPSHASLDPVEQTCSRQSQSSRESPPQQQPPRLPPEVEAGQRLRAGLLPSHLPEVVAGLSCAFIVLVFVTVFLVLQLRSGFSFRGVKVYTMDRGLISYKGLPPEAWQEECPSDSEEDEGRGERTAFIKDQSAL
Sequence of Cytochrome P450 1A2 (Homo sapiens) (P05177 whole entry, looked up): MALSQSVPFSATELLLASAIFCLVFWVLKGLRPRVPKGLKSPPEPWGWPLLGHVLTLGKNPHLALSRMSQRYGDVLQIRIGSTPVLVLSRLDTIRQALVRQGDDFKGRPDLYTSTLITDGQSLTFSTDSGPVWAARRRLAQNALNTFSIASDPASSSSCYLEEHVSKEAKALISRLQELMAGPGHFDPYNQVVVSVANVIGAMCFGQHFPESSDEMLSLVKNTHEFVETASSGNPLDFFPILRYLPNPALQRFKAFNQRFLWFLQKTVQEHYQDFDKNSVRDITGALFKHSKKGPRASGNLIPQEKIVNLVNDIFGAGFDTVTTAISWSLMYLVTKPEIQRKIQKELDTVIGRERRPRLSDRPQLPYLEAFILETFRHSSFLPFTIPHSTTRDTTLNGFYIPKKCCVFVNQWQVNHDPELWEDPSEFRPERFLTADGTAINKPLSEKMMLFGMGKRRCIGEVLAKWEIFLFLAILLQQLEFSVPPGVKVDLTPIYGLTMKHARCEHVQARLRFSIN
Sequence of Cytochrome P450 3A4 (Homo sapiens) (P08684 whole entry, looked up): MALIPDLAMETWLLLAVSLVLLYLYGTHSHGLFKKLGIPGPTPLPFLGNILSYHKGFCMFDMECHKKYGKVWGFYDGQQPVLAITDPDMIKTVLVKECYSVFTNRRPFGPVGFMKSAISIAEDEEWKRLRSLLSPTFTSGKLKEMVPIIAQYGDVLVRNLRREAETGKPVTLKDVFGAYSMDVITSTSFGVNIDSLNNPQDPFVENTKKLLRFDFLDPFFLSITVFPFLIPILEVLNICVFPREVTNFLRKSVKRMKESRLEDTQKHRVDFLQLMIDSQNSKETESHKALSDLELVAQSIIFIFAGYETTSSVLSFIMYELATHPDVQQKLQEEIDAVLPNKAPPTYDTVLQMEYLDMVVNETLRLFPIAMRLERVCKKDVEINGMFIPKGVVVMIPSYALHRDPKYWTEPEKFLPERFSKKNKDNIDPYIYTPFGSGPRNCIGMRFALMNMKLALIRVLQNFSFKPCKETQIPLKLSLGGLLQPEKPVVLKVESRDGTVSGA
Sequence of 3',5'-cyclic-AMP phosphodiesterase 4B (Homo sapiens) (Q07343 whole entry, looked up): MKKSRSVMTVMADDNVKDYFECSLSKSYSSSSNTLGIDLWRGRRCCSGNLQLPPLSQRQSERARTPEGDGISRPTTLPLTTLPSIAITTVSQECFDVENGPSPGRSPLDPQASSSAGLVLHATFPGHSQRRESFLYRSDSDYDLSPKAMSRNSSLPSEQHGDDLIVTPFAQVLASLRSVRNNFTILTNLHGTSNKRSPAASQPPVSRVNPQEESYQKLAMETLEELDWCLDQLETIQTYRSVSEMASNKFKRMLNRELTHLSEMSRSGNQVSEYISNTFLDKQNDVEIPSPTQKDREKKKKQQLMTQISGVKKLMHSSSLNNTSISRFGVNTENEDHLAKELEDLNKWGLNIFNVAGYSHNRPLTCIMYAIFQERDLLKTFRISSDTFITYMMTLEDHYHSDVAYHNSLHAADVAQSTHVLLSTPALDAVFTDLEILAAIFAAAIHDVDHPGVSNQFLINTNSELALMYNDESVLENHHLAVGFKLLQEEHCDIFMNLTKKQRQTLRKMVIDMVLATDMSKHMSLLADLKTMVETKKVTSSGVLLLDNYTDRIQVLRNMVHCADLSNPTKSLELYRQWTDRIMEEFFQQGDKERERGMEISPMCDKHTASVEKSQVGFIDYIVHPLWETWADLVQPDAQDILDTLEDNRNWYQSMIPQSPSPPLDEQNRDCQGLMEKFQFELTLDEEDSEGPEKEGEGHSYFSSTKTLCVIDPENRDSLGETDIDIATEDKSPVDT

For the molecule `Cc1ccc2c(c1)Cc1c(C(=O)NN3CCCCC3)nn(-c3ccc(Cl)cc3Cl)c1-2`, in [1], the Potency entry is “inactive”.

As to `Clc1cncc(N2CCNCC2)n1`, the Potency in assay [2] is 2 µM (active); in assay [3], greater than 46 µM; in assay [4], greater than 46 µM; in assay [10], 24.1 µM (active) and 10.8 µM (active); in assay [11], 24.1 µM (active) and 8.57 µM (active). The molecule was classed as inactive in [5]. The Potency entry in [6], in assay [7], in assay [8], in assay [9], in assay [12] and in [13] was “inactive” throughout. In addition, the Potency result in [14], in [15] and in assay [16] was “inactive” in each case.

Regarding `CCCCC/C=C\C/C=C\C/C=C\C/C=C\CCCCCC(=O)NCCO`, in assay [1], the activity change, negative = inhibition was 3.5% [at 6.83 µM].
